# Source: PubChem (several laboratories)
# GC-A act – GC-A (human) enzyme activation; HEK293 GC-A cells, cGMP TR-FRET, EC30 ANP; 0% at EC30 ANP, 100% saturating ANP; AID 1671463; P16066; actives 0.14% (n = 370,000); activation, % at 10 µM; in the data active = activation above about 40%
# GC-B act – GC-B (human) receptor activation; HEK293-GC-B cells, CNP EC30, cGMP TR-FRET; 0% at EC30 CNP, 100% saturating CNP; AID 1920062; actives 0.11% (n = 370,000); activation, % at 10 µM;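 active = activation at 10 µM reaching about 35% in either raw or pattern-adjusted values, limit read from the data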
# Target sequence (P20594 whole entry, looked up): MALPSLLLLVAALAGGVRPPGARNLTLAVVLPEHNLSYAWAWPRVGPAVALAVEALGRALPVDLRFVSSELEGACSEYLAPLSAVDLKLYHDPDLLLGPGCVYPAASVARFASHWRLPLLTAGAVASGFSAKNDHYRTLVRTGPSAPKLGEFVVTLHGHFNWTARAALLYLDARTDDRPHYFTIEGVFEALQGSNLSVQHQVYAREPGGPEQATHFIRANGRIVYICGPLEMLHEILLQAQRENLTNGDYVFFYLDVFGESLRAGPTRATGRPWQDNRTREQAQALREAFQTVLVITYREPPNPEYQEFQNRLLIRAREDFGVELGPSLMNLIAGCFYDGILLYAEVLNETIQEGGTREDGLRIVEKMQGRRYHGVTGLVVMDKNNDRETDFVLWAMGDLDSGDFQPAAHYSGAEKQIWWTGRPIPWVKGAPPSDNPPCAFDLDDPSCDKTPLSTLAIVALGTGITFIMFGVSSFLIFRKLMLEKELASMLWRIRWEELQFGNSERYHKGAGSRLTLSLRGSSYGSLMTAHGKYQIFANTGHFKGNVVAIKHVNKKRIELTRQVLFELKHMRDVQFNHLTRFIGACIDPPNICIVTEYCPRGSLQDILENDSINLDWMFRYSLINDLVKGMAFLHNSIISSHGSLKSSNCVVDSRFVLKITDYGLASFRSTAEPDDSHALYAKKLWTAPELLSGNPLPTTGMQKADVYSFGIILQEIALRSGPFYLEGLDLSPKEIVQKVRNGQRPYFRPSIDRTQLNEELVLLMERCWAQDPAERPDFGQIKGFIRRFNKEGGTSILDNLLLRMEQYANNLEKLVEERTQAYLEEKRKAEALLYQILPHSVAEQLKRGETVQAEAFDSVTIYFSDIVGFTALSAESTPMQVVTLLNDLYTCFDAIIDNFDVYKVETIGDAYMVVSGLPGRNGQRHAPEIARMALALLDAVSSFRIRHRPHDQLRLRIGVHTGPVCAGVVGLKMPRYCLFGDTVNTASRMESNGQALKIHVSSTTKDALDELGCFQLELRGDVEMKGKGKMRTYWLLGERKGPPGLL
# Granule exo inh – blocks lytic granule exocytosis; TALL-104 LAMP-1 surface exposure, flow cytometry; cells stimulated with thapsigargin and PMA; inhibition, % at 10 µM; actives 0.66% (n = 360,000);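 active = inhibition above about 55%, limit read from the data; inconclusive = no clear call, values can overlap the other calls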
# Myeloid diff 2 – promotes myeloid progenitor differentiation; ER-HoxA9 myeloid progenitors, lysozyme-GFP differentiation, flow cytometry; calls only at 10 µM; actives 1% (n = 360,000); AID 624256;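 active = normalized GFP-positive differentiation at or above the plate's own cutoff, the solvent-only control mean plus 3 SD; inconclusive = no clear call, values can overlap the other calls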;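 also: cells exposed to compound for four days before flow analysis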
# The depositor's hits bear a star; i = inactive; ? = inconclusive; . = no result shown; + = active, no number. Most compounds without a hit are left out; they make up all but 1.8% or so of the library.
SMILES,GC-A act,GC-B act,Granule exo inh,Myeloid diff 2
C=CCN1C(=O)[C@@H]2Cc3c([nH]c4ccccc34)C(c3ccc(O)cc3)N2C1=S (some centres undefined),.,.,-21,+
CCN(c1ccc(N=Cc2c(O)n(Cc3ccc(OC)cc3)c(=O)c3ccccc23)cc1)C(C)C,3,4,-2,+
Cc1ccc(S(=O)(=O)/N=C2/C=C(Sc3ncn[nH]3)C(=O)c3ccccc32)cc1,.,.,108*,?
Cc1cc(C)c(C)c(S(=O)(=O)ON2C(=O)c3ccccc3C2=O)c1C,42*,47*,52,i
CCc1ccc(C(=O)Cn2ncc(Cl)c(Cl)c2=O)cc1,60*,26,21,?
COC(=O)C[C@H]1C=C[C@H](NC(=O)Cc2ccccc2)[C@@H](CO)O1,2,1,17,i
O=C(CSc1nnc(-c2ccccn2)n1Cc1ccco1)Nc1ccc(Oc2ccccc2)cc1,-1,3,.,.
CCn1c(/C=C/c2c(C)[nH]c3ccccc23)nc2ccccc2c1=O,2,-6,-2,+
S=C(NCCCN1CCOCC1)NN=C1c2ccccc2-c2ccccc21,-3,-4,-3,i
CC(C)(C)c1ccc(CC(=O)N2CCC2(C)C(=O)NCc2cccc3ccccc23)cc1 (centres undefined),-8,-5,8,i
Cn1c(=O)c2c(nc(N/N=C3\CCCc4ccccc43)n2Cc2ccc(F)cc2)n(C)c1=O,34,50*,3,i
CN(C)c1ccc(/C=C2\C(=N)N3N=C(CC(=O)N4CCCCC4)SC3=NC2=O)cc1,-5,-4,-1,+
C[C@H](CO)N1C[C@H](C)[C@@H](CN(C)C(=O)Nc2ccc(C(F)(F)F)cc2)Oc2ccc(NS(=O)(=O)c3cn(C)cn3)cc2C1=O,0,2,33,+
Cc1cccc(C=Nc2ccc3c4c(cccc24)CC3)c1O,-4,-2,-3,+
O=[N+]([O-])c1cc([N+](=O)[O-])c(Oc2c(F)ccc(F)c2F)cc1NN1CCCCC1,3,-1,4,i
Cc1cccc(NC(=O)CSc2nnc(CSc3nc(C)cc(C)n3)n2Cc2ccco2)c1,-12,-4,6,+
CN(C)CCCNC(=O)/C(=C\c1ccc(-c2ccc(Br)cc2)o1)NC(=O)c1ccccc1,0,1,46,+
COc1ccc(CC(=O)Nc2cccc(-c3nnc(-c4ccccc4)o3)c2)cc1OC,1,-2,69*,i
CCOc1ccc(CCNC(=O)C2CCCCC2)cc1OCC,-2,2,.,.
CSC(=NS(=O)(=O)c1ccccc1)NNC(=O)c1c(-c2c(Cl)cccc2Cl)noc1C,1,2,2,i
c1cncc(-c2nc(NCc3ccc4c(c3)OCO4)c3ccccc3n2)c1,53*,59*,-14,i
O=C(O)CN1C(=O)/C(=C\c2ccc(OC(=O)c3ccco3)cc2)SC1=S,-1,1,-14,i
COc1ccc(-n2c(SCC(=O)Nc3ccccc3-c3ccccc3)nnc2-c2ccco2)cc1,-15,-3,.,.
CC1=CC(=O)C(C(C)C)=C/C1=N\OS(=O)(=O)c1ccccc1,-10,7,.,.
C[C@]12c3[nH]c4cc(-c5ccco5)ccc4c3CCN1C(=O)[C@@H](CC(=O)NCCN1CCOCC1)C[C@@H]2C(=O)N1CCOCC1,1,-1,2,+
SMILES,GC-A act,GC-B act,Granule exo inh,Myeloid diff 2
NNC(=O)c1sc2cc(C(F)(F)F)cnc2c1-c1cccs1,-4,-2,0,+
O=C(CCN1C(=O)C2CC=CCC2C1=O)Nc1nc(-c2ccc(F)c(F)c2)cs1 (centres undefined),28,1,1,i
CC1(C(=O)Nc2ccc3nc[nH]c3c2)CCN1C(=O)c1ccccc1CCc1ccccc1 (centres undefined),-7,-1,-1,i
CSc1nsc(/C=C/Nc2ccc(F)cc2F)c1C#N,.,.,-4,+
COc1cc(NC(=O)c2cc(C)on2)c(OC)cc1Cl,-5,0,.,.
COC(=O)N1CCC[C@H]1c1cccc2[nH]cc(C)c12,0,-6,.,.
CC1=C(C(=O)N2CCOCC2)C(c2ccc(Cl)cc2)NC(=S)N1 (centres undefined),54*,61*,0,i
CC(C)c1ccc(S(=O)(=O)/N=C2/C=C(Sc3ncn[nH]3)C(=O)c3ccccc32)cc1,.,.,98*,i
CC1(C)CC2(CCCN(C(=S)Nc3ccccc3)C2)CCO1 (centres undefined),3,0,1,i
N#Cc1c(N)[nH]c2ccc(Sc3ccccc3)cc12,59*,44*,-2,.
O=C(NCc1cc(Cl)cc(Cl)c1)c1csc([C@@H]2O[C@H](CO)[C@H](O)[C@H](O)[C@H]2O)n1,0,3,1,i
COc1ccc(-c2cc(C(F)(F)F)c3c(N)c(C(=O)NCCSC)sc3n2)cc1,21,-7,-7,i
CCCCCOc1ccc(C(=O)CCN2CCOCC2)cc1,15,2,7,i
COc1cc2c3nnc(-c4ccc(F)cc4)c-3cn(Cc3cccc(C)c3)c2cc1OC,8,0,18,+
CCOC(=O)[C@@]12CCC3=C1N(CCC3)C(=O)[C@H](CC(=O)NCc1ccc(C)o1)C2,5,1,.,.
O=C(NC1CCCCC1)OC1CC2CC1[C@H]1CCCCN1C2=O (some centres undefined),5,3,-9,i
NC(=O)CC(NC(=O)Cc1ccc(Cl)cc1)c1ccc(NC2CCCC2)c([N+](=O)[O-])c1 (centres undefined),-6,5,3,i
Cc1ccc(CNC(=O)C2CC=CCC2C(=O)O)cc1 (centres undefined),4,0,0,i
Cc1cccc(S(=O)(=O)N2CCC[C@H]2C(=O)N2CCC[C@@H]2C(=O)NCc2ccccc2)c1,-1,-7,.,.
CCCCNC(=O)C1CCCN1C(=O)Nc1cc(C)cc(C)c1 (centres undefined),2,1,.,.
CCCCNC1=CC(=O)C(=O)c2ccccc21,-2,2,7,+
COc1cccc(Nc2nc(N)nc(CCl)n2)c1,0,0,68*,i
Nc1ccc(S(=O)(=O)c2cc(O)c3ccccc3c2O)cc1,11,2,88*,i
CC(C)=CCN1CCN(Cc2cc(C(C)C)n[nH]2)CC1CCO (centres undefined),2,0,5,+
COC(=O)[C@@]12C[C@@H](CC(=O)N3CCCC3)C(=O)N(CCc3ccc(OC)c(OC)c3)C1=CCC(C)(C)C2,4,6,-4,i
SMILES,GC-A act,GC-B act,Granule exo inh,Myeloid diff 2
N#Cc1ccsc1NC(=O)CSc1ncnc2ccccc12,-5,-6,1,+
COc1ccc(N(CC(=O)Nc2cc(C)on2)S(=O)(=O)c2ccc(Cl)cc2)cc1,-5,-8,-4,i
COc1cccc(N2CCN(C(=O)CSc3nc4ncccc4[nH]3)CC2)c1,-4,-5,.,.
O=[N+]([O-])c1cccc(C2CC(c3ccccc3)=NN2c2ccccc2)c1 (centres undefined),-5,-3,-1,i
CC(C)N1C(=O)/C(=C\c2nc3ccccc3c(=O)[nH]2)c2ccccc21,-13,-12,98*,i
Cc1ccc(-c2nsc(SCC(=O)Nc3ccc4c(c3)OCO4)n2)cc1,-1,-6,-7,i
Cc1ccc(-n2c(-c3ccc(Br)cc3)c[n+]3c2CCc2ccc4cccnc4c2-3)cc1,-33,-17,72*,i
CSc1ccc(-c2cccc3nncn23)cc1,1,-1,-1,i
